Experimental data reported in PubChem BioAssay AID1794844 (National Center for Advancing Translational Sciences (NCATS), 2023).
Among all 2,800 compounds or so, fewer than 10 were called active. Another 7% or so got no clear call; they are omitted. Calls come from the whole dose curve; as a rule, active = well fitted inhibition curve with a large enough effect; inconclusive = small, poorly fitted or top-dose-only effect; inactive = no such curve, though single readings can be large or run the other way. A selection follows. Entries that show only a call come without a potency.

What follows are compounds tested against Metallo-beta-lactamase type 2 (Klebsiella pneumoniae) (UniProt C7C422) (assay: qHTS to identify inhibitors of the New Delhi Metallo-beta-lactamase (NDM): Nitrocefin screen against the machine-based learning selections.). Details: NDM-1 enzyme, nitrocefin hydrolysis, absorbance 485 nm; series mostly up to 38.4 µM.
From the text: Assay Submitter (PI): James Inglese Ph.D., Patricia Dranchak Ph.D., Mahesh Aitha Ph.D. Assay Development and Screening Technology Laboratory (ADST) National Center for Advancing Translational Sciences (NCATS), Rockville, MD National Institute of Health (NIH), Bethesda, Maryland The metallo-beta-lactamases (MBL) are a main antibiotic resistance mechanism evolved by bacteria. There is an urgent clinical need for MBL inhibitors to mitigate this growing threat. To support a machine-based learning study, qHTS has been used to experimentally test inhibitors identified by prediction tools.
PROTOCOL TABLE (as described by Inglese et al., 2007) SEQUENCE No. (e.g., 1, 2, 3, etc.); […] (e.g., enzyme, Incubation, Reagent, etc.); VALUE; DESCRIPTION Primary Screen 1; NDM-1; 4 uL of 3 nM enzyme [2 nM final] in 50 mM HEPES (pH 7.0), 1 uM […], 0.01% Tween20; Use BioRaptr to dispense into two sets of Aurora black, clear bottom high base 1536-well plates 2; Compounds; 23 nL; Use Pin Tool (Wako) to transfer DMSO control and library compounds in DMSO 3; Incubate; >30 min 4a; Reagent; 2 uL of 50 uM nitrocefin [16.7 uM final] to one set of assay plates 4b; Reagent; 2 uL of 150 uM meropenem [50 uM final] to second set of assay plates 5a; Incubate; 15 min 5b; Incubate; 30 min 6a; Detector; Absorbance at 485 nm (bandwidth = 5 nm, 25 flashes/well) on Tecan Infinity 6b; Detector; Absorbance at 300 nm (bandwidth = 5 nm, 25 flashes/well) on Tecan Infinity NOTES (numbers refer to sequence above) 1; Column 1 of each plate received assay buffer without enzyme and columns 2-48 received enzyme for a final assay concentration of 2 nM. 2; Control plate contained DMSO in columns 1, 2, 3, and 4. 3; Compound interaction with enzyme. 4; Nitrocefin and meropenem substrates were prepared in the same assay buffer as step 1 for a final assay concentration of 16.7 uM and 50 uM, respectively, and added to all wells across respective sets of assay plates. 5; Default reader settings were applied for absorbance read at 485 nm (nitrocefin) or 300 nm (meropenem), bandwidth = 5 nm, 25 flashes/well. References: Inglese J, Shamu CE, Guy RK. 2007. Reporting data from high-throughput screening of small-molecule libraries. Nat Chem Biol. doi:10.1038/nchembio0807-438 Yasgar A, Shinn P, Jadhav A, Auld D, Michael S, Zheng W, Austin CP, Inglese J, Simeonov A. 2008. Compound Management for Quantitative High-Throughput Screening. J Lab Autom 13:79 - 89. doi:10.1016/j.jala.2007.12.004
Potency is the fitted concentration of half-maximal effect.

Chain of Metallo-beta-lactamase type 2 (Klebsiella pneumoniae) (C7C422 whole entry, looked up): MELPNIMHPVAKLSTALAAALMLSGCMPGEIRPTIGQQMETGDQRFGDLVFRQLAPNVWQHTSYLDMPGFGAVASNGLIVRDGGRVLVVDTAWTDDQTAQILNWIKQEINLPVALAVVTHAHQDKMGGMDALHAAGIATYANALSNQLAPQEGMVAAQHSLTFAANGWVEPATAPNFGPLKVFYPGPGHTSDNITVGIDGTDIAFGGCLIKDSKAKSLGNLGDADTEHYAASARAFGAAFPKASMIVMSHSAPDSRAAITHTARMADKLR

Compound	Potency
O=C(C1CC1)N1CCC2(CC1)CCN(CCc1ccccc1)c1ccccc1O2	inactive
COc1cccc(-c2cccc(CCOc3cnc4c(ccn4CC(=O)O)c3)c2)c1	inactive
COC[C@H]1CCCN1C(=O)[C@@H](C)C1CC[C@@]2(C)CC[C@H](NC(=O)CC(C)(C)C)[C@@H](C)[C@@H]2[C@H]1O (some centres not stated)	inactive
COCc1cc(C[C@@H]2CC[C@H](O)[C@@H](CNS(=O)(=O)c3ccccc3)O2)no1	inactive
Cc1cc(C(=O)N[C@@H]2CCC[C@@H](C(=O)N3CCN(C)CC3)CC(=O)N(C)C2)no1	inactive
Cc1cccc(CN2CCCC3(CCN(Cc4cccc(O)c4)C3)C2)c1 (configuration not stated)	inactive
O=C(Cc1c[nH]c2ncc(-c3ccc(Cl)cc3)cc12)NCc1cccnc1	inactive
O=C1Cc2c(-c3cccc(O)c3)n[nH]c2CN1CC1CC1	inactive
Cc1cccc(C(=O)N2CC[C@@H](NC(=O)c3cnccn3)[C@H](O)C2)n1	inactive
Cn1ccc2c(C(=O)NCCc3cnc[nH]3)nc(-c3cccnc3)cc21	inactive
COc1ccccc1C(O)c1nc(Nc2ccc(C(C)C)cc2)n[nH]1 (configuration not stated)	inactive
COc1ccccc1C(O)c1nc(Nc2ccc(Cl)cc2)n[nH]1 (configuration not stated)	inactive
c1cncc(-c2cnc([C@@H]3COCCN3Cc3ncc[nH]3)[nH]2)c1	inactive
NCCc1cccc(CN2CCCC(COc3ccccc3F)C2)c1 (configuration not stated)	inactive
COc1ncccc1C(=O)N1CCc2c(nc(-c3cccnc3)[nH]c2=O)C1	inactive
O=C(NCc1cc2n(n1)CCN(C1CCCCC1)C2)c1cnn2ccccc12	inactive
CC(C)NC(=O)N1CCN(C(=O)N2CCOCC2)[C@@H](C(=O)N[C@H](Cc2c[nH]c3ccccc23)C(N)=O)C1	inactive
CC[C@H]1CN(C(=O)NC(C)C)CC[C@H]1CC(=O)N(C)CCC#N	inactive
Cc1ccc(CN2CC[C@@H](CO)N(C)c3cccnc3C2)s1	inactive
Cc1nnc(-c2cc(N3CCN(c4ccccn4)CC3)ccn2)n1C1CCCCC1	inactive
O=C(c1cc(-c2ccc(O)cc2)n[nH]1)N1CCCC(CCc2ccc(F)cc2)C1 (configuration not stated)	inactive
O=C(NCc1ccc2c(c1)OCO2)C1CCN(c2cn[nH]c(=O)c2)C1 (configuration not stated)	inactive
O=c1c2nc(NCc3cccs3)ccc2ncn1Cc1ccccc1	inactive
CCC1=C(C(=O)OC)C(c2ccccc2OC)N2C(CC(=O)N3CC(C)OC(C)C3)=CSC2=N1 (configuration not stated)	inactive
Cn1cc(C(NC(=O)c2ccc3c(c2)ncn3CCO)C2CC(O)C2)cn1 (configuration not stated)	inactive

Compound	Potency
COC(=O)[C@H]1CN(C(=O)c2cccnc2)CCN1C(=O)C1CCCCC1	inactive
Cc1ccc2nc(C)cc(C(=O)N3CCC(c4cc(CC(=O)O)[nH]n4)CC3)c2c1	9.45 µM (active)
Cc1oc(C(O)c2cccc(O)c2)nc1C(=O)Nc1ccc2[nH]c(=O)oc2c1 (configuration not stated)	inactive
O=C1Nc2cc(Cl)ccc2C(=O)N2CCN(C(=O)c3ccccc3)C[C@H]12	inactive
Cc1cncc(C(=O)N2CC[C@@H](c3ccc4ccccc4c3)[C@H](O)C2)c1	inactive
CN1C[C@H](C(=O)NCc2ccccc2)C[C@H]1c1cccc(C(F)(F)F)c1	inactive
Cc1ccc(-n2nc(C)c([C@@H]3C=C[C@@H](NCc4cccc(C#N)c4)C3)c2C)cc1Cl	inactive
CN1CCOc2c(C(=O)NCCC(N)=O)cc(-c3ccccc3O)cc21	inactive
Cc1nc(CCC(=O)N2CCC(Cc3ccc(C(=O)O)cc3)C2)n[nH]1 (configuration not stated)	inactive
O=C(N[C@@H]1CCN(Cc2cccc3nonc23)C[C@H]1O)c1cccnc1	inactive
Cn1c(CO[C@H]2CN(C(=O)c3cccnc3)C[C@H]2F)nc2ccccc21	inactive
Cc1cnc(C(=O)N2CCCC(c3nc(-c4cccnc4)no3)CCNC(=O)CC2)cn1 (configuration not stated)	inactive
CCO[C@H]1C[C@@H](O)C12CCN(C(=O)c1cc(S(N)(=O)=O)ccc1F)CC2	inactive
Cc1noc2c(-c3cccc(O)c3)cc(-c3cccs3)nc12	inactive
CC(C)C(=O)N[C@H]1[C@H](O)[C@H](O)C[C@@H]1c1cccnc1	inactive
Oc1ccccc1CN1CCOC[C@H]1c1ncc(-c2cccc(Cl)c2)[nH]1	inactive
CC(C)(O)C#Cc1ccc(C(=O)N2CCC(O)(c3ccccn3)CC2)cc1	inactive
COc1ccc(CN2CCOc3ccc(C(=O)NCc4ccc(C)cc4)cc3C2)c(OC)c1	inactive
CC(C)NC(=O)C[C@@H]1C[C@H]2O[C@H](CNCc3ccccc3Cl)[C@@H](O)[C@H]2O1	inactive
COCCO[C@H]1C(=O)N(C2CCN(C(=O)c3cnccn3)CC2)[C@H]1c1ccncc1	inactive
CN(C)Cc1cn(C[C@H]2C[C@@H](NC(=O)c3nc4ccccc4s3)[C@H](O)[C@@H]2O)nn1	inactive
Cc1ccc2c(n1)N(C)[C@H](CO)CCN(Cc1cccnc1)C2	inactive
O=C1CO[C@H]2CN(c3nccc(C(F)(F)F)n3)C[C@H]2N1Cc1ccc(F)cc1	inactive
COC(=O)c1ccc2nc(C[C@@H]3C[C@@H](C(C)C)[C@H](CN(C)C)C=C3C)[nH]c2c1	inactive
CCN(CC)Cc1nc(C2(O)CCN(C)CC2)cs1	inactive

Compound	Potency
CCC(C)NC(=O)CC1Sc2ncccc2N(C)C1=O (configuration not stated)	inactive
COc1ccc(-c2cc(N3CCCN(C(=O)c4cnccn4)CC3)n[nH]2)cc1	inactive
O=C(O)[C@]12CCCN[C@@H]1CCN(Cc1ccc(-c3ccccn3)cc1)C2	inactive
Fc1ccc2nc([C@H]3CCN(C4CCC4)C3)[nH]c2c1	inactive
Cc1ccc(NC(=O)N[C@@H]2C=C(C(=O)N[C@H](CC(C)C)C(N)=O)C[C@@H](O)[C@@H]2O)cc1	inactive
COCCNS(=O)(=O)c1cc(C(=O)O)cc(-c2ccc(OC)c(F)c2)c1	inactive
Cc1c(CN2C[C@@H](COc3ccccc3)[C@H](C(N)=O)C2)cnn1C	inactive
CC(O)c1cc2n(n1)CCN(C1CCN(C(=O)c3cnccn3)CC1)C2 (configuration not stated)	inactive
O=C(Cc1ccccc1)Nc1ccnn1C1CCN(Cc2ccc3cccc(F)c3n2)CC1	inactive
O=C(c1ccc(N2CC3CC(C2)[C@H]2CCCC(=O)N2C3)nc1)N1CCN(c2cccc(Cl)c2)CC1 (some centres not stated)	inactive
CC1=C[C@@H](CNC(=O)c2ccc(F)cc2)[C@H](C(C)C)C[C@H]1CC(=O)N1CCN(C)CC1	inactive
O=C(c1ccc(Cn2cnnn2)cc1)N1CCC2(CC1)[C@H](O)C[C@@H]2OCCO	inactive
CN1C(=O)CC(C(=O)O)C12CCN(C(=O)CCc1cccnc1)CC2 (configuration not stated)	inactive
NC(=O)CCNC(=O)C1=C[C@@H](NC(=O)c2cccs2)[C@@H](O)[C@H](O)C1	inactive
CS(=O)(=O)N[C@H]1C[C@H]2C(=O)Nc3ccc(-c4ccc5c(c4)OCO5)cc3C(=O)N2C1	inactive
CC(C)Cc1cc(C(=O)N2C[C@H](C3CC3)[C@@H](N)C2)n(C)n1	inactive
Cc1nc2c(C(=O)N3CCC(c4cc(CC(=O)O)[nH]n4)CC3)cccc2[nH]1	8.42 µM (active)
NC(=O)C1CCCN(CCNc2cc(-c3ccccc3)nc3ccnn23)C1 (configuration not stated)	inactive
O=C(Nc1ccccc1)O[C@@H]1CO[C@H]2[C@@H]1OC[C@@H]2NS(=O)(=O)c1cccc2cccnc12	inactive
O=C(NCc1nc(-c2ccncc2)n[nH]1)[C@H]1CCC[C@H](O)C1	inactive
C[C@@H]1CN(C(=O)Cn2ccc(=O)[nH]c2=O)C[C@@]1(O)C1CCC1	inactive
Cc1cc(Cn2cc3c4c(cccc42)[C@H](CC(C)C)N[C@H](C(=O)N2CCN(C)CC2)C3)no1	inactive
CC1(C(=O)NCCc2ccccn2)CCc2cnc(NCc3ccccc3)nc21 (configuration not stated)	inactive
O=C(c1ccccc1Cl)N1CCCC(c2nn(-c3ccccc3)c(=O)[nH]2)C1 (configuration not stated)	inactive
CC[C@H]1CN(C(C)=O)CC[C@H]1CC(=O)NC(C)C	inactive

Compound	Potency
CCc1noc([C@@H]2CC(F)(F)CN2C(=O)c2ccoc2C)n1	inactive
CCOCCn1nc(C)cc1C(=O)N1C[C@@H](C)[C@](O)(C2CC2)C1	inactive
Cc1nn2cc(CCNCC3(O)CNCCOC3)nc2s1 (configuration not stated)	inactive
O=[S+]([O-])(c1cccnc1)N1CCNc2cnc(Nc3ccc(-n4ccnc4)cc3)nc2C1	inactive
Cc1ccc(C(=O)NC2CCN(c3ccc(F)cc3)C2=O)s1 (configuration not stated)	inactive
O=C(NC1CC(=O)N(CCc2cccc(Cl)c2)C1)c1ccsc1 (configuration not stated)	inactive
O=C(O)CCCC(=O)N1CCN2C(=O)c3cc(-c4ccco4)ccc3NC(=O)[C@@H]2C1	inactive
O=C(Cn1ccn2nc3c(c2c1=O)CCCC3)NCc1ccc2c(c1)OCO2	inactive
Cc1cccc(N(CC(=O)N[C@H]2CC[C@H]2NC2CCCC2)S(C)(=O)=O)c1	inactive
N#Cc1cccc(CN2CCOC[C@H]2c2ncc(-c3ccc(C(F)(F)F)cc3)[nH]2)c1	inactive
O=c1[nH]nc(CNCC2(O)CCCNC2)c2ccccc12 (configuration not stated)	inactive
COCCNC(=O)c1ccc2c(c1)N(C)C(CC(=O)Nc1ccc(N)nc1)CO2 (configuration not stated)	inactive
CC(C)=CC(=O)N1CC[C@H](NC(=O)Nc2ccc(F)cc2F)[C@H]1C(=O)N[C@@H](Cc1cccs1)C(N)=O	inactive
O=C(c1ccoc1)N1CCCn2cc(-c3ccccc3)nc21	inactive
Cc1ccc(C)c(-c2cc(C(=O)N3CCCC3c3nncn3C(C)C)[nH]n2)c1 (configuration not stated)	inactive
CCCS(=O)(=O)N1CCC(Cc2nc(-c3cccnc3)n[nH]2)C1 (configuration not stated)	inactive
O=C(c1ccc2ncccc2c1)N1CCC2(CC1)Nc1ccccc1NC2=O	inactive
Cc1cnn(Cc2cc(C(=O)N3CCCCCC3c3nnc(-c4ccccc4)o3)no2)c1 (configuration not stated)	inactive
c1ccc(-c2nnc3ccc(NC4CCC4)nn23)nc1	inactive
O=c1ncn(Cc2ccccc2)c2ccc(-c3ccc(O)c(F)c3)nc12	inactive
COc1cccc(NC(=O)O[C@@H]2CC[C@]3(C)C(CC[C@@H](O)[C@H]3CC(=O)N3CCCC3)[C@]2(C)CO)c1 (some centres not stated)	inactive
COc1cc(CNC(=O)CCC2CCN(S(=O)(=O)c3ccccc3)CC2)cc(OC)c1	inactive
